Read-outs that look alike come from different tables or passages of the source. About 3,200 (25%) of roughly 13,000 compounds showed an effect of 50% or more. The list shows a part of the results.
Test system: P. falciparum stage V gametocytes
Set-up: BacTiter-Glo ATP luminescence viability of purified stage V gametocytes in 384-well plates, per cent inhibition versus DMSO

SMILES	% Inhibition (48 h, 5 µM; inhibitor) [%]	% Inhibition (48 h, 5 µM, inhibitor) [%]
O=C(Nc1ccc(Cl)cc1)c1ccc(CN2CCCN(Cc3cccc(F)c3)CC2)cc1 [TCMDC-136404]	-18.08	–
N#Cc1ccc(CN2CCCN(Cc3cccc(NC(=O)c4ccc(-c5ccccc5)cc4)c3)CC2)cc1 [TCMDC-141838]	91.89	–
Cc1ccc(CC(C)NC[C@H](O)c2cccc(Cl)c2)cc1 (stereo partly drawn) [TCMDC-131477]	–	11.62
CCOP(=O)(OCC)c1ccc(OC)c(-c2ccc[nH]2)c1 [TCMDC-139023]	22.96	–
COC(=O)/C=C/C(=O)N[C@@H]1CC[C@@]2(O)[C@H]3Cc4ccc(O)c5c4[C@@]2(CCN3CC2CC2)[C@H]1O5 [TCMDC-125875]	50.91	–
C#CCN1CCC2=C(C1)c1c(O)cc(C(C)CCCc3ccc(F)cc3)cc1OC2(C)C (stereo not drawn) [TCMDC-124277]	-40.47	–
O=C(/C=C/c1ccc(Cl)c(Cl)c1)NCCCCCN1CCCN(C(=O)Nc2ccc(C(F)(F)F)cc2)CC1 [TCMDC-135757]	8.096	–
Cc1cc(C)c(CC(C)NCC(O)c2cccc(C(F)(F)F)c2)c(C)c1 (stereo not drawn) [TCMDC-131460]	-4.216	–
C[C@@H](CC1CCCCC1)NCc1ccccc1O [TCMDC-140305]	71.87	–
CCN(CC)CCOC(=O)C(OC)(c1ccccc1)c1ccccc1 [TCMDC-131779]	18.56	–
Cc1ccc(CC(C)NCC(O)c2cccc(C(F)(F)F)c2)c(C)c1 (stereo not drawn) [TCMDC-131465]	-0.5645	–
CSc1ccc(C[C@@H](C)NC[C@H](O)c2cccc(Cl)c2)cc1 [TCMDC-131507]	10.96	–
CNCCN(C)C(=O)Oc1c(Br)c(C)nc(C)c1-c1ccc(Oc2ccc(OC(F)(F)F)cc2)cc1 [TCMDC-137377]	86.68	–
CNCCCN(C)C(=O)Oc1c(Br)c(C)nc(C)c1-c1ccc(Oc2ccc(OC(F)(F)F)cc2)cc1 [TCMDC-132416]	117.8	–
Cc1nc(C)c(-c2ccc(Oc3ccc(OC(F)(F)F)cc3)cc2)c(OC(=O)N(CCNC(C)C)C(C)C)c1Br [TCMDC-132417]	109	–
CNCCN(C)C(=O)Oc1c(Cl)c(C)nc(C)c1-c1ccc(Oc2ccc(OC(F)(F)F)cc2)cc1 [TCMDC-137384]	42.19	–
COc1ccc(CC(C)NCC(O)c2cccc(Cl)c2)cc1C (stereo not drawn) [TCMDC-131505]	13.45	–
CCc1ccc(CC(C)NCC(O)c2ccccc2)cc1 (stereo not drawn) [TCMDC-131463]	17.08	–
CN1CC(c2ccc(Cl)c(Cl)c2)OC1=N (stereo not drawn) [TCMDC-137454]	1.442	–
Cc1ccc(CC(C)NCC(O)c2cccc(C#N)c2)cc1 (stereo not drawn) [TCMDC-131451]	40.18	–
CCC1(C)CC(CCNCc2ccccc2O)(c2ccc(C)cc2)CCO1 (stereo not drawn) [TCMDC-124003]	4.575	–
COCCSc1ccc(CC(C)NCC(O)c2cccc(Cl)c2)cc1 (stereo not drawn) [TCMDC-131513]	22.33	–
CCCCCCCCCCS(=O)(=O)N[C@H](COCc1cccc(Oc2ccccc2)c1)COP(=O)(O)OC [TCMDC-131877]	13.38	–

SMILES	% Inhibition (48 h, 5 µM; inhibitor) [%]	% Inhibition (48 h, 5 µM, inhibitor) [%]
CC(C)CCN1C(=O)C(NC(=O)Oc2ccccc2)C(=O)N(CC23CC4CC(CC(C4)C2)C3)c2ccccc21 (stereo not drawn) [TCMDC-137160]	-43.48	–
CCCC(=O)c1c(O)c2ccccc2oc1=O [TCMDC-123881]	11.83	–
Cc1ccc(C[C@@H](C)NC[C@H](O)c2cccc(C(F)(F)F)c2)cc1 [TCMDC-131449]	8.152	–
[O-]c1n[n+](C2CCCCC2)no1 [TCMDC-138090]	57.64	–
CCOC(C(=O)OCCN(C(C)C)C(C)C)(c1ccccc1)c1ccccc1 [TCMDC-131391]	-28.65	–
COc1ccc(C[C@@H](C)NC[C@H](O)c2cccc(Cl)c2)cc1F [TCMDC-131516]	–	9.097
Cc1cccc(N2CCN(Cc3cc(Cl)ccc3O)CC2)c1C [TCMDC-123718]	-35.86	–
Cc1ccc(C)c(N2CCN(Cc3ccccc3O)CC2)c1 [TCMDC-123518]	7.065	–
Oc1cc2c(cc1CN1CCN(Cc3ccccc3)CC1)CCC2 [TCMDC-125104]	73.14	–
COc1ccc(O)c(CN2CCN(c3cc(C)ccc3C)CC2)c1 [TCMDC-124056]	6.084	–
CCN(CC)CCN1C(=O)C(O)(c2ccccc2Cl)c2c1cc(C(N)=O)cc2C(F)(F)F (stereo not drawn) [TCMDC-133544]	37.34	–
COc1ccc(CC(C)NCC(O)c2cccc(Br)c2)cc1 (stereo not drawn) [TCMDC-131496]	20.1	–
COc1ccc(C[C@@H](C)NC[C@H](O)c2cccc(Cl)c2)cc1F [TCMDC-131502]	–	8.677
CCOC(C(=O)OCC1CCCN(C)C1)(c1ccccc1)c1ccccc1 (stereo not drawn) [TCMDC-131382]	13.79	–
CCOC(C(=O)OCC1CCCN1C(C)C)(c1ccccc1)c1ccccc1 (stereo not drawn) [TCMDC-131750]	-3.502	–
COC(C(=O)OCCC1CCCN1C)(c1ccccc1)C1CCCCC1 (stereo not drawn) [TCMDC-131374]	34.4	–
CCCCOC(C(=O)OCC1CCCN1C)(c1ccccc1)c1ccccc1 (stereo not drawn) [TCMDC-131730]	-23.33	–
CCOC(C(=O)OCC1CCCN1C)(c1ccccc1)c1ccccc1 (stereo not drawn) [TCMDC-131676]	62.64	–
COC(C(=O)OCCC1CCCN1C)(c1ccccc1)c1ccccc1 (stereo not drawn) [TCMDC-131780]	73.28	–
Cc1ccc(CC(C)NCC(O)c2cccc(Br)c2)cc1 (stereo not drawn) [TCMDC-131444]	5.106	–
CCN(CC)CCN1C(=O)C(O)(c2ccccc2Cl)c2c1cc(C#N)cc2C(F)(F)F (stereo not drawn) [TCMDC-132583]	-22.22	–
CCCCCC(C)C(C)c1cc(OC(N)=O)c2c(c1)OC(C)(C)C=C2c1ccncc1 (stereo not drawn) [TCMDC-131796]	-24.09	–
O=P(O)(O)Oc1c(Br)cc(Br)cc1-c1cc(Br)cc(Br)c1O [TCMDC-131736]	1.085	–

SMILES	% Inhibition (48 h, 5 µM; inhibitor) [%]	% Inhibition (48 h, 5 µM, inhibitor) [%]
COc1ccccc1CC(C)NCC(O)c1cccc(Cl)c1 (stereo not drawn) [TCMDC-131497]	-23.86	–
COc1cc(NCCCNC(=O)c2cn(Cc3ccccc3)c3ccccc23)nc2ccccc12 [TCMDC-140140]	60.42	–
CN(C)CCC(=O)c1ccccc1 [TCMDC-125532]	42.07	–
Cc1ccc(CC(C)NCC(O)c2cccc(C(F)(F)F)c2)cc1F (stereo not drawn) [TCMDC-131520]	16.03	–
O=C(c1ccco1)c1cn(CCOc2ccccc2)c2ccccc12 [TCMDC-124426]	-19.68	–
COc1ccc(OCCn2cc(C(=O)c3ccco3)c3ccccc32)cc1 [TCMDC-124425]	55.18	–
Cc1ccc(CC(C)NCC(O)c2cccc(Cl)c2)cc1F (stereo not drawn) [TCMDC-131522]	25.69	–
CC[C@H]1CN2CCc3cc(OC)c(OC)cc3[C@@H]2C[C@@H]1C[C@H]1NCCc2c1cc(OC)c(O)c2I [TCMDC-131829]	88.82	–
CC[C@H]1CN2CCc3cc(OC)c(OC)cc3[C@@H]2C[C@@H]1C[C@H]1NCCc2c1cc(OC)c(OC)c2Br [TCMDC-131803]	73.47	–
CC[C@H]1CN2CCc3cc(OC)c(OC)cc3[C@@H]2C[C@@H]1C[C@H]1NCCc2c1cc(OC)c(O)c2Cl [TCMDC-131802]	83.05	–
COc1ccc(NC(=O)NCC2CCCN(CCCCCNC(=O)/C=C/c3ccc(Cl)c(Cl)c3)C2)c(OC)c1 (stereo not drawn) [TCMDC-139520]	-54.43	–
Cc1ccc(CC(C)NC[C@H](O)c2cccc(Cl)c2)cc1 (stereo partly drawn) [TCMDC-131434]	–	17.71
Cc1ccc(CC(C)NCC(O)c2cccc([N+](=O)[O-])c2)cc1 (stereo not drawn) [TCMDC-131459]	42.66	–
CC(O)C1CCCCN1C(=O)c1cccc(-c2ccc(-c3nc4cc(F)ccc4[nH]3)cc2)c1 (stereo not drawn) [TCMDC-132337]	-4.748	–
CC(Cc1ccc(C(C)(C)C)cc1)NCC(O)c1ccccc1 (stereo not drawn) [TCMDC-131461]	-2.665	–
COc1cccc(CC(C)NCC(O)c2cccc(Cl)c2)c1 (stereo not drawn) [TCMDC-131508]	-2.665	–
COc1ccc(CC(C)NCC(O)c2cccc(C(F)(F)F)c2)cc1 (stereo not drawn) [TCMDC-131471]	20	–
Cc1c(C(=O)N[C@@H](C)c2ccccc2)c2cc(O)c(Br)cc2n1C1CCCCC1 [TCMDC-135454]	-62.04	–
COc1c(F)cc(CC(C)NCC(O)c2cccc(Cl)c2)cc1F (stereo not drawn) [TCMDC-131518]	14.1	–
N=c1c2c(n(Cc3ccc(Cl)cc3Cl)c3c1CCC3)CCCC2 [TCMDC-125310]	74.48	–
COc1ccc(NC(=S)NC(NC(=O)CF)C(Cl)(Cl)Cl)cc1[N+](=O)[O-] (stereo not drawn) [TCMDC-124240]	-10.17	–
CCC1=C[C@@H]2CN(C1)Cc1c([nH]c3ccccc13)[C@@](C(=O)OC)(c1cc3c(cc1OC)N(C)[C@H]1[C@@](O)(C(=O)OC)[C@H](O)[C@]4(CC)C=CCN5CC[C@]31[C@@H]54)C2 [TCMDC-137769]	33.28	–
Cl.c1ccc2c(NCCCCCCNc3c4ccccc4nc4ccccc34)c3ccccc3nc2c1 [TCMDC-124285]	125.5	–

SMILES	% Inhibition (48 h, 5 µM; inhibitor) [%]	% Inhibition (48 h, 5 µM, inhibitor) [%]
Cl.c1ccc2c(NCCCCCCCCCNc3c4ccccc4nc4ccccc34)c3ccccc3nc2c1 [TCMDC-124286]	134.6	–
C#CCN1CCC2=C(C1)c1c(O)cc(C(C)C(C)CCc3ccc(F)cc3)cc1OC2(C)C (stereo not drawn) [TCMDC-125707]	-44.99	–
Cc1ccc(CC(C)NCC(O)c2cccc(C(F)(F)F)c2)cc1 (stereo not drawn) [TCMDC-131476]	–	12.88
COc1cc2c(cc1OC)CN(CCCCNC(=O)c1ccc(NC(=O)c3cc(Cl)cc(Cl)c3)cc1)CC2 [TCMDC-138217]	-10.96	–
COc1ccc(CC(C)NCC(O)c2cccc(C(F)(F)F)c2)cc1F (stereo not drawn) [TCMDC-131490]	18.55	–
C=Cc1cc(OC)c2c(c1)c(=O)oc1c2cc(OC)c2c(O)ccc([C@H]3O[C@H]([C@H](C)O)[C@H](O)[C@H]3O)c21 [TCMDC-141972]	49.56	–
CC(=O)Nc1ccc(OCCN(CC(F)(F)F)c2ccc(C#N)cc2C(F)(F)F)cc1 [TCMDC-135848]	17.4	–
NC(N)=NC(=O)Nc1cc(Br)c(Cl)c(Br)c1 [TCMDC-137464]	72.05	–
CCC1(C)CC(CCNCc2ccccc2O)(c2ccc(F)cc2)CCO1 (stereo not drawn) [TCMDC-124006]	-8.682	–
COc1ccc(CC(C)NCC(O)c2cccc(Cl)c2F)cc1 (stereo not drawn) [TCMDC-131488]	21.97	–
COc1cc(NC(=O)/C=C/c2cc3ccccc3n2C)ccc1OCCN(C(C)C)C(C)C [TCMDC-139900]	118	–
Cc1ccc(CC(C)NCC(O)c2cccc(C(F)(F)F)c2)cc1 (stereo not drawn) [TCMDC-131450]	–	20.44
Cc1ccc(CC(C)(C)NCC(O)c2cccc(C(F)(F)F)c2)cc1 (stereo not drawn) [TCMDC-131445]	-8.892	–
CC[C@H]1CN2CC[C@H]1C[C@@H]2[C@@H](O)c1ccnc2ccccc12 [TCMDC-125880]	69.34	–
CCCN(CCC)CCOC(=O)C(OCC)(c1ccccc1)c1ccccc1 [TCMDC-131392]	-25.5	–
COc1ccc2[nH]cc(C3=CCN(Cc4ccccc4)CC3)c2c1 [TCMDC-139048]	-90.48	–
CC(Cc1ccc(SC(C)(C)C)cc1)NCC(O)c1cccc(Cl)c1 (stereo not drawn) [TCMDC-131492]	-3.8	–
CC(C)N(C)C(=O)n1cnc(S(=O)(=O)C2CC3CCC2C3)n1 (stereo not drawn) [TCMDC-134379]	65.83	–
O=C(NC1CCC(CN2CCC(c3c[nH]c4ccccc34)CC2)CC1)C1(O)c2ccccc2-c2ccccc21 (stereo not drawn) [TCMDC-139901]	25.48	–
Cc1nc2ccccn2c1C1(O)C(=O)Nc2c(Cl)cc(Cl)cc21 (stereo not drawn) [TCMDC-124526]	6.508	–
COc1ccc(CC(C)NCC(O)c2ccc(Cl)c(Cl)c2)cc1 (stereo not drawn) [TCMDC-131514]	0.9057	–
